We go through seven molecules from PubChem BioAssay (Tox21).

A number with no mark means an inactive call. Results filed as inconclusive are left out. Activity calls are given as the source filed them. Unless noted, calls come from the whole dose curve; as a rule, active = well fitted curve in the direction sought with a large enough effect in the repeat runs; inconclusive = weak or mixed curves; inactive = no such curve, though single readings can be large; an effect the other way counts as inactive or inconclusive.

The nature of assay [1]: qHTS assay to identify small molecule antagonists of the sonic hedgehog signaling (Shh) pathway (AID 1259369; calls by dose curve; note: nearly all actives have a fitted effect of over 45% in size; note: potency is the fitted concentration of half-maximal effect). In outline: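 For antagonist detection, the reporter line received test compounds together with conditioned medium, incubated 24hr at 37 C, 5% CO2, then luminescence was recorded following 30min room-temperature luciferase reagent incubation.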
(qHTS replaces the single test concentration by a dilution series.)

For assay [2], the target named is Estrogen receptor beta (Homo sapiens) (UniProt Q92731). In words: qHTS assay to identify small molecule agonists of the estrogen receptor beta (ER-beta) signaling pathway (AID 1259377; active = well fitted activation curve with a large enough effect in the signal ratio in the repeat runs, not every such curve was filed as active; the % refers to the signal ratio). In outline:
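Ratiometric beta-lactamase FRET read-out came after 2 h substrate loading at room temperature. It followed 16 h compound treatment at 37C of GripTite HEK293T cells carrying a UAS-bla reporter, plated in 2% charcoal-stripped FBS medium.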

Assay [3] shares this target. In words: qHTS assay to identify small molecule antagonists of the estrogen receptor beta (ER-beta) signaling pathway (AID 1259378; active = well fitted inhibition curve with a large enough effect in the signal ratio in the repeat runs, not every such curve was filed as active; the % refers to the signal ratio). In outline:
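ER-beta-UAS-bla HEK293T cells in 2% charcoal-stripped FBS medium treated with compound plus 1nM final 17-beta-estradiol for 16 hr at 37C. Beta-lactamase reporter read by FRET substrate fluorescence after 2 hours at room temperature.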

Assay [4] in a line: qHTS assay to identify small molecule agonists of the androgen receptor (AR) signaling pathway in the presence of an antagonist - cell viability counter screen (AID 1259379).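 Note: MDA-kb2 human breast cancer cells carrying an MMTV luciferase reporter; series mostly up to about 92 µM; nearly all actives have a fitted effect of over 25% in size.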 The method, boiled down:
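Seed MDA-kb2 at 3,000 cells/well; incubate 5 hr, 37C, 0% CO2. Add nilutamide to 3.0uM final, then pin compounds at 15 concentrations. Incubate 16 hr. Add CellTiter-Fluor at 15 hr, read fluorescence after 1 hr.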

Assay [5] in a line: qHTS assay to identify small molecule antagonists of the estrogen receptor beta (ER-beta) signaling pathway - cell viability counter screen (AID 1259382). Note: series mostly up to about 92 µM; nearly all actives have a fitted effect of over 55% in size. In outline: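 In this multiplexed counter screen, cells were seeded at 2,000 per well in medium with 2% charcoal-stripped FBS and incubated 6 hr before compound and 1nM final E2 were added. Sixteen hours later, ATP-based luminescence reported viability.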

Assay [6] is described as follows: qHTS assay to identify small molecule agonists or antagonists of the thyroid stimulating hormone receptor (TSHR) signaling pathway - wild type cell line counter screen (AID 1259384; calls by dose curve). In outline: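 Wild-type Hek293 cells, 800/well, 18 h at 37C, then compound with Ro20-1724 for 30 min RT. cAMP by HTRF (cAMP-d2/anti-cAMP cryptate), 1 h RT, fluorescence read. 15 concentrations, triplicates.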

Assay [7] has as its target Thyrotropin receptor (Homo sapiens) (UniProt P16473). Kind of assay: qHTS assay to identify small molecule antagonists of the thyroid stimulating hormone receptor (TSHR) signaling pathway (AID 1259385; calls by dose curve; note: nearly all actives have a fitted effect of over 20% in size). The method, boiled down: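 TSHR-HEK293 cells (800/well) plated 18 h, then compounds with Ro20-1724 and TSH at 1.5 ng/mL final, 30 min at room temperature. cAMP quantified by HTRF (cAMP-d2/anti-cAMP-cryptate, 1 h); 15 concentrations in triplicate.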

Assay [8] in a line: qHTS assay to identify small molecule agonists of the estrogen receptor alpha (ER-alpha) signaling pathway in the presence of an antagonist - cell viability counter screen (AID 1259386).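 Note: series mostly up to about 92 µM; cells exposed to compounds for 22 h at 37 °C before the viability read; nearly all actives have a fitted effect of over 30% in size.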 The method, boiled down:
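Viability counter screen using VM7Luc4E2 (full-length ER-alpha, four ERE-luciferase). The cells were treated with compounds alongside ICI-182,780 10.0nM for 22hr, and live-cell protease fluorescence was quantified with CellTiter-Fluor.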

Assay [9] deals with Progesterone receptor (Homo sapiens) (UniProt P06401). In words: qHTS assay to identify small molecule agonists of the progesterone receptor (PR) signaling pathway (AID 1346784; calls by dose curve; note: nearly all actives have a fitted effect of over 30% in size). The method, boiled down:
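Agonist qHTS: compounds pinned onto 3,000 PR-UAS-bla HEK 293T cells per well in charcoal-stripped serum medium, 16hr at 37C, then beta-lactamase activity measured by LiveBLAzer FRET fluorescence after 2 hours at room temperature.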

Assay [10] has the same target. In words: qHTS assay to identify small molecule antagonists of the progesterone receptor (PR) signaling pathway (AID 1346795; active = well fitted inhibition curve with a large enough effect in the signal ratio in the repeat runs, not every such curve was filed as active; the % refers to the signal ratio). The method, boiled down: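 Antagonist mode with agonist R5020 at 1 nM final and 16 hr incubation at 37C. Reporter was beta-lactamase driven by UAS in HEK293T (PR-UAS-bla), 2% charcoal-stripped serum; signal from LiveBLAzer FRET substrate, 2 hr at room temperature.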

Assay [11] can be described thus: qHTS assay to identify small molecule antagonists of the progesterone receptor (PR) signaling pathway - cell viability counter screen (AID 1346798). Note: series mostly up to about 92 µM; nearly all actives have a fitted effect of over 50% in size. The method, boiled down: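 Cytotoxicity read as CellTiter-Glo luminescence (30 min, room temperature) in the same wells as the beta-lactamase readout. HEK293T PR-UAS-bla cells in charcoal-stripped 2% FBS received compound and R5020, then 16 h at 37C, 5% CO2.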

Assay [12] can be described thus: qHTS assay to identify small molecule agonists of the progesterone receptor (PR) signaling pathway - cell viability counter screen (AID 1346799; calls by dose curve; note: nearly all actives have a fitted effect of over 45% in size; note: potency is the fitted concentration of half-maximal effect). The method, boiled down:
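Cytotoxicity measured by CellTiter-Glo luminescence (30 min, RT) in the same wells as the PR beta-lactamase agonist read. Those HEK293T cells had 16 h compound treatment at 37 C in 2% charcoal-stripped FBS medium.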

Assay [13] is described as follows: qHTS assay to identify small molecule antagonists of the TGF-beta/Smad signaling pathway - cell viability counter screen (AID 1346824). Note: nearly all actives have a fitted effect of over 50% in size. In outline: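 SBE-bla HEK 293T cells, incubated overnight, then compound plus 0.25 ng/mL TGF-beta1 (stock added) for 5 hr at 37 C. Viability was read in the same wells by CellTiter-Glo luminescence after 30 min at room temperature.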

A short description of assay [14]: qHTS assay to identify small molecule agonists of the TGF-beta/Smad signaling pathway - cell viability counter screen (AID 1346829). Note: top concentration of the series differs between compounds; nearly all actives have a fitted effect of over 45% in size. The method, boiled down:
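In parallel with the Smad reporter read, viability of HEK 293T cells stably carrying SBE-bla is quantified by ATP luminescence following 5 hr compound treatment.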

Assay [15] in a line: qHTS assay to identify small molecule agonists of the TGF-beta/Smad signaling pathway (AID 1346859; active = well fitted activation curve with a large enough effect in the signal ratio in the repeat runs, not every such curve was filed as active; the % refers to the signal ratio; note: series mostly up to about 77 µM). The method, boiled down: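 Fluorescence (ex 405 nm; em 460 and 530 nm) was read 2 h after LiveBLAzer FRET substrate at RT. The preceding compound treatment of overnight-plated SBE-bla HEK293T cells lasted 5 h at 37 C.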
In assay [16] the target is Thyrotropin-releasing hormone receptor (Homo sapiens) (UniProt P34981). In words: qHTS assay to identify small molecule antagonists of the thyrotropin-releasing hormone receptor (TRHR) signaling pathway (AID 1346877; active = well fitted inhibition curve with a large enough effect in the repeat runs, not every such curve was filed as active; note: series mostly up to about 51 µM). In outline: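 Following an 18 h incubation at 37 °C and a 2 h calcium dye load, TRHR-HEK293 cells were exposed to compound (5 min, room temperature) and challenged with TRH, 1 nM final.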
Thyrotropin-releasing hormone receptor (Homo sapiens), sequence (P34981 whole entry, looked up): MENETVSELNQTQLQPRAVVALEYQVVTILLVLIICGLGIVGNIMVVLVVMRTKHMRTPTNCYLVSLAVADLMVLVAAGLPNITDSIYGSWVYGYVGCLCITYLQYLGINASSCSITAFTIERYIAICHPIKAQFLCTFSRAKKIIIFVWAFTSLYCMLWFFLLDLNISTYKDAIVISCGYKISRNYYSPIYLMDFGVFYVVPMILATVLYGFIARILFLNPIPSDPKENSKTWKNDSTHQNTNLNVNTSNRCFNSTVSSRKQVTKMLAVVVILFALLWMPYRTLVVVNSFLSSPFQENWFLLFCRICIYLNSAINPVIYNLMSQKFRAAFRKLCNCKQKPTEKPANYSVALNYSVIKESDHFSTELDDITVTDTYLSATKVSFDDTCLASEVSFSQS

Assay [17] has the same target. In words: qHTS assay to identify small molecule agonists of the thyrotropin-releasing hormone receptor (TRHR) signaling pathway (AID 1346891; calls by dose curve; note: series mostly up to about 58 µM). In outline: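 Agonist-mode intracellular calcium readout: kinetic fluorescence over 3 min at 1 s intervals after compound addition to TRHR-HEK293 cells (18 h seeded, 2 h dye-loaded at 37 C). Fifteen concentrations, triplicates.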

Assay [18] concerns the target Androgen receptor (Homo sapiens) (UniProt P10275). Kind of assay: qHTS assay to identify small molecule agonists of the androgen receptor (AR) signaling pathway in the presence of an antagonist (AID 1259381; calls by dose curve; note: nearly all actives have a fitted effect of over 15% in size). In outline:
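Test compounds at 15 concentrations were incubated for 16hr with MDA-kb2 reporter cells in presence of 3.0uM nilutamide (final). Signal: ONE-Glo luciferase luminescence.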

Assay [19] is described as follows: qHTS assay to identify small molecule agonists of the estrogen receptor beta (ER-beta) signaling pathway - cell viability counter screen (AID 1259380). Note: nearly all actives have a fitted effect of over 30% in size. In outline: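 CellTiter-Glo read, 30 min RT, same wells as bla assay; cells ER-beta-UAS-bla HEK293T; 16 hr compound, 37C; medium 2% charcoal-stripped FBS.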
Assay [20] has as its target Estrogen receptor (Homo sapiens) (UniProt P03372). Kind of assay: qHTS assay to identify small molecule agonists of the estrogen receptor alpha (ER-alpha) signaling pathway in the presence of an antagonist (AID 1259383; calls by dose curve; note: top concentration of the series differs between compounds; nearly all actives have a fitted effect of over 15% in size). In outline:
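Stably transfected VM7Luc4E2 reporter cells, kept 5 days in charcoal-stripped serum, received ICI-182,780 at 10.0nM final before compound addition. Following 22hr incubation at 37C and 5% CO2, luciferase signal was read by luminescence.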

Progesterone receptor (Homo sapiens), sequence (P06401 whole entry, looked up): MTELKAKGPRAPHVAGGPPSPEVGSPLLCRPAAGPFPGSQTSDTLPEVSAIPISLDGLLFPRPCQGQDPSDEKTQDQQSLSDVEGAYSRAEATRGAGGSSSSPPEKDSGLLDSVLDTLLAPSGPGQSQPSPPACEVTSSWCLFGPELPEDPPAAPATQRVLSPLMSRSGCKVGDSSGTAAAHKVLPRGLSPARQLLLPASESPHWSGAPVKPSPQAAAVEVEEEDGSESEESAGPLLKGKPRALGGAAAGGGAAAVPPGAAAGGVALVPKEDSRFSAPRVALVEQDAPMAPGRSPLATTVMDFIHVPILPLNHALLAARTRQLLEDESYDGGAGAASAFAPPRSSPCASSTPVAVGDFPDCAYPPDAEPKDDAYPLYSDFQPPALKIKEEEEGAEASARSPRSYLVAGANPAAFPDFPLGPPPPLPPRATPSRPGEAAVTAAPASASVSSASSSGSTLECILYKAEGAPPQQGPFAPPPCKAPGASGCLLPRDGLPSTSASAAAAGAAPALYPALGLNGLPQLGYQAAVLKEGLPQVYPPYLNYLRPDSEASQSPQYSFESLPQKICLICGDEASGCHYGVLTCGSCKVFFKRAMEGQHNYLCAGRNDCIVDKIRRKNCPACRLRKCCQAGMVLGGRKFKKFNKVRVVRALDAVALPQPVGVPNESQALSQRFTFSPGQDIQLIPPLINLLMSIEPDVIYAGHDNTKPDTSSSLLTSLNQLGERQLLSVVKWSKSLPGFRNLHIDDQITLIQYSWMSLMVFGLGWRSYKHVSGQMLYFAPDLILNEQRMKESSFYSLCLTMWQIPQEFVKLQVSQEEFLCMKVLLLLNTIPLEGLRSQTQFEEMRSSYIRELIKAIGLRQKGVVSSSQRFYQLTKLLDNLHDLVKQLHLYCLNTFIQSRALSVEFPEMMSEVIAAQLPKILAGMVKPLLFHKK
Thyrotropin receptor (Homo sapiens), sequence (P16473 whole entry, looked up): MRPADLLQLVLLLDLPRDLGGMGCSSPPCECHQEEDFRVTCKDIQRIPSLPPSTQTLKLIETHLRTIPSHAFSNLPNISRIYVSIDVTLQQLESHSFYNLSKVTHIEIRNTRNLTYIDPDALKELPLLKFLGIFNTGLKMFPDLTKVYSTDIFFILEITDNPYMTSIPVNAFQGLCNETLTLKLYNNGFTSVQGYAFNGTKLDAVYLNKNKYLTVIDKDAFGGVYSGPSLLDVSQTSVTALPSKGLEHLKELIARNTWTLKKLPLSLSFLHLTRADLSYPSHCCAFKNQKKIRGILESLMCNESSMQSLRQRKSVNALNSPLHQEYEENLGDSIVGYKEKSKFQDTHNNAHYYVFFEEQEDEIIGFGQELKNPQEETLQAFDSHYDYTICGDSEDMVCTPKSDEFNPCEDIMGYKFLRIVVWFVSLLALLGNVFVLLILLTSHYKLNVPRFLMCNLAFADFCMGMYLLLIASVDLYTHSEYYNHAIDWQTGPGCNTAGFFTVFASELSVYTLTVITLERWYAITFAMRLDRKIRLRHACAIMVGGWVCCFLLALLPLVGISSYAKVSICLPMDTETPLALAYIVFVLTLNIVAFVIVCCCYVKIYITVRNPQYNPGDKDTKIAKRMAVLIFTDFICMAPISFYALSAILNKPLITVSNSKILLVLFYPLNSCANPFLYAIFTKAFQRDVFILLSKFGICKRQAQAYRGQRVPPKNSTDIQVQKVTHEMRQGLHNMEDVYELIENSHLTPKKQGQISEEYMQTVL
Estrogen receptor beta (Homo sapiens), sequence (Q92731 whole entry, looked up): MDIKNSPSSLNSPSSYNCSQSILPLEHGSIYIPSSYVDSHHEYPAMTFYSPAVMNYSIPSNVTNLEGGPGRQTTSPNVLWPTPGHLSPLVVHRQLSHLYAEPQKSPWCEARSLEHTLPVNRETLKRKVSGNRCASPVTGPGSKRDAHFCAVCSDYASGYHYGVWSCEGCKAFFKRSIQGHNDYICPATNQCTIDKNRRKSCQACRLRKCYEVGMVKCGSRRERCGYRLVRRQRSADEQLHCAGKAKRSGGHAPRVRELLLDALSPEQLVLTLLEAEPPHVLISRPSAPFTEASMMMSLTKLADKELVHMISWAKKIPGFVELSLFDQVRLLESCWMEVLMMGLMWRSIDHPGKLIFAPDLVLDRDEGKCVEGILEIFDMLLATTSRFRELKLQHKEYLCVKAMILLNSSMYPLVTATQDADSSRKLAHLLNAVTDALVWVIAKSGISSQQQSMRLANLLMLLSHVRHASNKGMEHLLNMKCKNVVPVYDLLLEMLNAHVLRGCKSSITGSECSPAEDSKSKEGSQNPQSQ
Estrogen receptor (Homo sapiens), sequence (P03372 whole entry, looked up): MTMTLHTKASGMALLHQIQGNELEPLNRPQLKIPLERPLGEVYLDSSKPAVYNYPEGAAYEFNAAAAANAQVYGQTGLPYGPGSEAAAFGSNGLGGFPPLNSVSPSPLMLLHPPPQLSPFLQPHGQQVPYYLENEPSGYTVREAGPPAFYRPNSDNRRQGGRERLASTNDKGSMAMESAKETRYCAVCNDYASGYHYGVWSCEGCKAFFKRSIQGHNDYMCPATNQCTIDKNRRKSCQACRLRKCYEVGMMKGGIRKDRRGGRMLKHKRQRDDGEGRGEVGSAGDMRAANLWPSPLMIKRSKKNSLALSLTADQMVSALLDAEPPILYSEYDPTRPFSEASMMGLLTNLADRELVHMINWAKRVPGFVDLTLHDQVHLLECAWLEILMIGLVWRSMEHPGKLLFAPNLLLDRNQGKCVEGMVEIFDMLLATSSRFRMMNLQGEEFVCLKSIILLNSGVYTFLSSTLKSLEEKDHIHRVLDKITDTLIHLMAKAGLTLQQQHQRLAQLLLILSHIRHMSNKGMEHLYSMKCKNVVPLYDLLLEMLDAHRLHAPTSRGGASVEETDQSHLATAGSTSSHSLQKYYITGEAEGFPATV
Androgen receptor (Homo sapiens), sequence (P10275 whole entry, looked up): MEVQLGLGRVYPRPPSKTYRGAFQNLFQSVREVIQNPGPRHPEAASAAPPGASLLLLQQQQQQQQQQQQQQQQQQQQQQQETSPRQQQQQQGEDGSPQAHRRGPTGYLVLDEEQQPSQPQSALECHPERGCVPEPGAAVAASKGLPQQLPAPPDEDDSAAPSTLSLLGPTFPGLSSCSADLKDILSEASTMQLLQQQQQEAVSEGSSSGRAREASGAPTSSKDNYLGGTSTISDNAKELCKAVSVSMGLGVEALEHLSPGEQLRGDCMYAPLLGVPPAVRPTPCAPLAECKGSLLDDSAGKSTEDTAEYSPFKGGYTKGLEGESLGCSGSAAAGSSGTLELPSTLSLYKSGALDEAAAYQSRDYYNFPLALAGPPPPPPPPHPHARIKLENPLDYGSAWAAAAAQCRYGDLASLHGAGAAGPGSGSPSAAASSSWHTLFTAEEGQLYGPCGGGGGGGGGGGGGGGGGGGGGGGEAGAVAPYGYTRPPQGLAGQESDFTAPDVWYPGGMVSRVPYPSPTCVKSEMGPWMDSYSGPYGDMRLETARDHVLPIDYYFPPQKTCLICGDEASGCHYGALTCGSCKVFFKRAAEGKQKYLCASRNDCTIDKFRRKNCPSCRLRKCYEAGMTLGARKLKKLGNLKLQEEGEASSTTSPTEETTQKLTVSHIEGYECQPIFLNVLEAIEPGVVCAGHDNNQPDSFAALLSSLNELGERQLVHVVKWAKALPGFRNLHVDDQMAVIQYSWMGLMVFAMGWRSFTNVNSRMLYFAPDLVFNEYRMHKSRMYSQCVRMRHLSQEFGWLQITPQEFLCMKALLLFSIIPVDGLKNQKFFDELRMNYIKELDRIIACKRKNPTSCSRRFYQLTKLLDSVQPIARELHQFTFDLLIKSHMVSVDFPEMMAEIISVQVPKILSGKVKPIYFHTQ

On to `Cc1cn([C@@H]2O[C@H](CO)[C@@H](O)[C@@H]2F)c(=O)[nH]c1=O`, for which the Potency result in assay [1], in [3], in [4], in assay [7], in [8] and in assay [9] was “inactive” each time. Further, the Potency entry in assay [10], in [11], in assay [12] and in assay [17] was “inactive” in each case. Further, the call in assay [2], in assay [5], in assay [6], in assay [13], in assay [14] and in assay [15] was inactive. Further, in assay [16], the molecule was classed as inactive.
In the case of `N#Cc1ccc(C(c2ccc(C#N)cc2)n2cncn2)cc1`, the Potency result in assay [1], in [3], in [4], in assay [18], in assay [7] and in assay [8] was “inactive” throughout. The Potency entry in assay [10] and in assay [17] was “inactive” each time. In addition, the molecule was called inactive in [2], in assay [5], in assay [6], in assay [13], in assay [14] and in [15]. The call in [16] was inactive.
For `NC(=O)Cc1cccc(C(=O)c2ccccc2)c1N`, the Potency result in [1], in assay [3], in assay [4], in assay [19], in assay [8] and in assay [10] was “inactive” throughout. The Potency result in [11] was “inactive”. For the same molecule, the result in assay [2], in assay [13], in assay [14] and in assay [15] was inactive.
Take `CC(=O)Oc1cc(C(C)C)c(OCCN(C)C)cc1C`: the Potency result in assay [1], in assay [3], in assay [4], in assay [7], in assay [8] and in [9] was “inactive” each time. The Potency result in [10], in [11], in [12] and in assay [17] was “inactive” throughout. In addition, the result in [2], in assay [5], in [6], in assay [13], in assay [14] and in [15] was inactive. Besides, the outcome in [16] was inactive.
`Cc1nnc(SCC2=C(C(=O)O)N3C(=O)[C@@H](NC(=O)Cn4cnnn4)[C@H]3SC2)s1`: the Potency result in assay [1], in [3], in assay [4], in [20], in assay [7] and in assay [8] was “inactive” throughout. Further, the Potency entry in assay [9], in [11], in [12] and in [17] was “inactive” in each case. In addition, the call in assay [2], in assay [5], in [6], in assay [14], in assay [15] and in [16] was inactive.
On to `ICCc1ccccc1`, for which the results for the Potency in [1] and in assay [12] were 16.9 µM (active) and 59.9 µM (active), respectively. Also, the molecule was called inactive in [2], in [6], in assay [13], in [14], in assay [15] and in assay [16]. Besides, the Potency entry in assay [3], in assay [4], in [19], in [7], in assay [8] and in assay [17] was “inactive” throughout.
As for `O=CCCc1ccccc1`, the Potency entry in [1], in assay [3], in assay [4], in assay [19], in [8] and in assay [9] was “inactive” in each case. The Potency entry in [10] and in assay [12] was “inactive” throughout. Further, the molecule was classed as inactive in assay [2], in assay [13], in [14] and in assay [15].
